“And” between values parts separate entries of the source, which are not always exact repeats. Equal entries are not always repeated. Out of some 310,000 compounds screened, about 11,000 (3.5%) were called active. Inconclusive results (about 4%) are left out. This excerpt belongs to a sample that is enriched for actives. Where a structure was tested more than once in an assay, its records may differ in their call. Unmarked numbers belong to inactive results. Calls come from the whole dose curve; as a rule, active = well fitted inhibition curve with a large enough effect; inconclusive = small, poorly fitted or top-dose-only effect, or another doubt; inactive = no such curve, though single readings can be large or run the other way.
Target: 4'-phosphopantetheinyl transferase ffp (Bacillus subtilis) (UniProt Q9F4F7)
Experiment: qHTS Assay for Inhibitors of Bacillus subtilis Sfp phosphopantetheinyl transferase (PPTase);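 note: the enzyme is Sfp with the accession as filed and its product quenches rhodamine fluorescence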;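 for largest response in the series, negative = inhibition: 0% = enzyme reaction without inhibitor and -100% = no enzyme wells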
Conditions: Biochemical Sfp PPTase activity
How it was run: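 Reaction rates are the 30-min fluorescence difference (ex 525, em 598 nm) in wells containing 15 nM Sfp, 5 uM rhodamine-CoA and 12.5 uM BHQ-2-YbbR at pH 7.6 with 10 mM MgCl2.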
Potency is the fitted concentration of half-maximal effect.

| SMILES | largest response in the series, negative = inhibition | Potency |
| --- | --- | --- |
| CNC(=O)Nc1ccc(C(O)(C(=O)OC)C(F)(F)F)cc1 (stereo unspecified) | 6.69% |  |
| CN(c1ccccc1)c1ccc([N+](=O)[O-])c2nonc12 | -10.3% |  |
| CCCCCCN=C(CC)c1c(O)n(CCCC)c(=O)[nH]c1=O | -9.2% |  |
| C[C@@]12CCC3C(CC[C@@H]4CC(O)CC[C@@]34C)C1CCC2O (stereo partly specified) | 7.22% |  |
| CCCCCCCCCCCCN=C(N)N | -27% |  |
| CN(C)C(=O)NC(O)C(Cl)(Cl)Cl (stereo unspecified) | 0.838% |  |
| CC[N+](C)(CC)CCC[n+]1c(-c2ccccc2)c2cc(N)ccc2c2ccc(N)cc21 |  | 28.2 µM (active) and 50.1 µM (active) |
| c1csc(CN2CCCC3(CCNCC3)C2)n1 | 3.74% |  |
| CC(C)(O)c1[se]c2ccccc2c1I | -14.3% |  |
| Cc1cccc(-n2c(C)nc3cc(C(=O)N4CCC5(CC4)OCCO5)ccc32)c1 | 8.78% |  |
| O=c1c2ccccc2nc(/C=C/c2ccc(F)cc2)n1-c1ccccc1O | -2% |  |
| CC(C(=O)Nc1ccc(Cl)cc1Cl)N1CC=C(c2ccccc2)CC1 (stereo unspecified) |  | 56.2 µM (active) |
| CC(C)(C)c1ccc(OC(=O)N2CCCCC2)cc1 | -1.08% |  |
| COc1ccc(N2C(=O)/C(=C/c3ccco3)C(=O)NC2=S)cc1 |  | 11.2 µM (active) |
| O=C(NC(c1ccc(Cl)cc1)P(=O)(Oc1ccccc1)Oc1ccccc1)OCc1ccccc1 (stereo unspecified) | 19.5% |  |
| CC(=NC1CCN(Cc2ccccc2)CC1)c1c(O)n(C)c(=O)n(C)c1=O | 8.13% |  |
| C[C@H]1C/C=C/[C@@H]2[C@@H]3O[C@]3(C)[C@@H](C)[C@H]3[C@H](Cc4ccccc4)NC(=O)[C@]32OC(=O)O/C=C/[C@](C)(O)C1=O | -0.438% |  |
| N#Cc1c(Cl)c(Cl)c(Cl)c(C#N)c1Cl | -8.59% |  |
| CNC(=S)N/N=C1\C2CN3CCN(C2)CC1(c1ccccc1)C3 | -18% |  |
| CCOC(=O)C1(CCc2ccccc2)CCN(Cc2ccco2)CC1 | -10.9% |  |
| CC(C)(Cc1c[nH]c2ccc(Cl)cc12)NCCOc1ccccc1OCC1CC1 | -25.3% | 35.5 µM (active) |
| O=C(CCN1CCCCC1)NCC(=O)Nc1ccc(Br)cc1C(=O)c1ccccc1 | -17.5% |  |
| NC[C@H](O)c1ccc(O)cc1 | 5.47% |  |

| SMILES | largest response in the series, negative = inhibition | Potency |
| --- | --- | --- |
| CC1CCCCN1Cc1cccnc1 (stereo unspecified) | -23.2% |  |
| CC[C@@H]1CN2CC[C@@H]1C[C@H]2[C@H](O)c1ccnc2ccc(OC)cc12 | 6.78% |  |
| O=C(O)C1CSC(c2cccnc2)N1 (stereo unspecified) |  | 56.2 µM (active) |
| Fc1cccc(F)c1CN1CCN(Cc2c(F)cccc2F)CC1 | 16% |  |
| COc1cc(Cn2c(N)c(C(=O)NCc3ccco3)c3nc4ccccc4nc32)cc(OC)c1OC |  | 56.2 µM (active) |
| CC(=C1C(=O)c2ccccc2C1=O)N1CCN(CCN=Cc2c(O)n(C)c(=O)n(C)c2=O)CC1 | 10.2% |  |
| O=C1NC(=O)N(c2ccc(F)cc2)C(=O)/C1=C/c1ccc2c(c1)CCCN2Cc1ccccc1 |  | 44.7 µM (active) |
| CC(C)CN1CCN(Cc2ccccc2C(F)(F)F)CC1CCO (stereo unspecified) | 6.48% |  |
| O=C(Nc1cccc(F)c1)N1CC[C@@]2(CCCN(C(=O)Oc3ccccc3)C2)C1 | -5.07% |  |
| N[C@H](Cc1o[nH]c(=O)c1Cl)C(=O)O |  | 79.4 µM (active) |
| O=P1(Oc2ccccc2)CC(O)C(O)C(COCc2ccccc2)O1 (stereo unspecified) | -2.12% |  |
| CN(C)C(=O)Oc1ccc2c(c1)O/C(=C\c1ccccc1)C2=O | 2.07% |  |
| O=C(Cc1ccccc1)N1CCN(C2CCCCCC2)CC1 | -9.44% |  |
| c1cncc(CNC2=NCCC2)c1 | 12.2% |  |
| CCc1nnc(NS(=O)(=O)c2ccc(N=Cc3c(O)n(-c4ccccc4)c(=O)[nH]c3=O)cc2)s1 | -8.17% |  |
| COC1CC(OC2CC[C@@]3(C=O)C4CC[C@]5(C)C(C6=CC(=O)OC6)CC[C@@]5(O)C4CC[C@]3(O)C2)OC(C)C1O (stereo partly specified) | 2.96% |  |
| O=C(Nc1cccc2ccccc12)N1CCC2(CC1)OCCO2 | 0.463% |  |
| Cc1ccc(C2CN(C)CC2C(=O)c2ccc(F)cc2)cc1 (stereo unspecified) | 15% |  |
| COC([CH2][Hg])CNC(=O)c1ccccc1OCC(=O)O (stereo unspecified) |  | 0.398 µM (active) |
| CN(C)C[C@H]1CCCC[C@]1(O)c1cccc(O)c1 | 5.94% |  |
| CCOC(=O)C(O)(c1ccc(NC(=O)c2ccco2)c(OC)c1)C(F)(F)F (stereo unspecified) | 3.62% |  |
| COc1cc(C(=S)N2CCOCC2)ccc1O | 14.2% |  |

From PubChem BioAssay AID1490 (National Center for Advancing Translational Sciences (NCATS), 2009)
